# Screen size: about 360,000 compounds; about 7,500 (2.1%) were called active. Another 8% or so got no clear call; they are omitted. This excerpt belongs to a sample that is enriched for actives. A number with no mark means an inactive call. Calls follow the shape of the dose curve; as a rule, active = well fitted cell-killing curve with a large enough effect; inconclusive = small, poorly fitted or top-dose-only effect, or effect the other way, or another doubt; inactive = no such curve, though single readings can be large or run the other way.
# Experiment: qHTS for induction of synthetic lethality in tumor cells producing 2HG: qHTS for the HT-1080-IDH1KD cell line;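 as to activity, negative = toxicity: 0% = DMSO wells and -100% = cell-free medium wells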
# Conditions: HT-1080 IDH1 knockdown viability, ATP luminescence, 48 h; series mostly up to 46.1 µM; activity, negative = toxicity: at the top concentration
# Outline: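 HT-1080-IDH1KD cells (IDH1 knocked down), 750/well in RPMI with 5% FBS, treated with compound 48 h at 37 degrees C. Viability by CellTiter-Glo luminescence, normalised to DMSO and no-cell wells; concentration-response curves classed.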
# Potency is read from the fitted curve at half-maximal effect.
SMILES,"activity, negative = toxicity",Potency
Cc1ccc(-c2c(N)nc3ncccn23)cc1,9.85%,
COc1cccc(CNc2nc(NCc3cccs3)nc3ccsc23)c1,,23.1 µM (active)
CCOC(=O)C1(C)CCCN(C(=O)c2ccc(N(C)C)cc2)C1 (centres undefined),8.71%,
Cc1ccc2nc(/C(C#N)=C\c3ccc(OC(=O)c4cccs4)cc3)[nH]c2c1,,7.94 µM (active)
COCCn1cnc2c1c(=O)n(Cc1ccc(Br)cc1)c(=O)n2Cc1ccccc1,-1.2%,
Cc1nc(C(F)(F)F)ccc1C(=O)N1CCC1(C)C(=O)NS(=O)(=O)c1ccccc1Cl (centres undefined),0.87%,
COc1ccc(Br)cc1/C=N/NC(=O)c1cccc(S(=O)(=O)N2CCOCC2)c1,-20.3%,
Cc1cccc2cc3c(N)c(C(=O)N4CCCc5ccccc54)sc3nc12,,2.31 µM (active)
C[C@@H]1CN([C@@H](C)CO)C(=O)CCCn2nncc2CO[C@H]1CN(C)Cc1ccc(C(F)(F)F)cc1,5.94%,
COCC(C)OC(=O)c1c(N)n(CCCN2CCOCC2)c2nc3ccccc3nc12 (centres undefined),-6.94%,
CCCCCc1c(C)nc(N2CCN(Cc3ccc4c(c3)OCO4)CC2)[nH]c1=O,22.7%,
C#Cc1cc(N2CCN(C(=O)c3ccoc3)CC2)n2nc(-c3cccc(Cl)c3)cc2n1,,9.2 µM (active)
Cc1ccc(N(Cc2cc(=O)[nH]c3ccccc23)C(=O)CCl)cc1,,20.6 µM (active)
CCOC1=C2CN(S(=O)(=O)c3ccc(C)cc3)[C@H](c3cccs3)C[C@H]2[C@H]2C(=O)N(c3ccccc3)C(=O)[C@H]2C1,9.74%,
O=c1[nH]c(N2CCN(Cc3ccc4c(c3)OCO4)CC2)nc2c1CCCC2,-0.272%,
CC1(C)CC(=O)C=C(c2ccccc2CO)C1=O,13.4%,
COC(=O)c1ccc2nc(C3CCCCC3)c(Cc3cccc(F)c3)n2c1,-10.3%,
COc1cccc(-c2cnc(C(O)c3ccccc3OC)[nH]2)c1 (centres undefined),21%,
Cc1noc(C)c1C(=O)N1CCC1(C)C(=O)NS(=O)(=O)c1ccc(C#N)cc1 (centres undefined),21.7%,
CC(=O)c1cccc(NC(=S)N2CCCC2)c1,11.1%,
CC(C)C[C@@H]1COc2cc(N3CCC[C@@H]3CO)ccc2S(=O)(=O)N1,1.26%,
CCc1nc2c(OCC(N)=O)cccn2c1N(C)C(=O)c1ccc(OC)cc1,3.04%,

SMILES,"activity, negative = toxicity",Potency
c1ccc(CNCc2ccc(CNCc3ccccc3)cc2)cc1,-9.72%,
O=C(CC[C@H]1O[C@@H](n2ccc(=O)[nH]c2=O)[C@H](O)[C@@H]1O)N[C@H](Cc1ccccc1)C(=O)NCc1ccco1,29.4%,
COc1ccc(/C=C2\SC(=S)N(CCC(=O)N3CCOCC3)C2=O)cc1OC,11.1%,
Cc1nc(-c2ccc(Cl)cc2)sc1C(=O)NN,,10.3 µM (active)
Oc1ccc(Br)cc1/C=N/Nc1ccccn1,,6.51 µM (active)
CCc1nc2ccc(C(=O)N3CCC(O)(Cc4ccccc4)CC3)cn2c1N(C)C(=O)Cc1ccccc1,18.8%,
CC1(c2ccccc2)NC(=O)N(CC(=O)Nc2cc(Cl)ccc2N2CCOCC2)C1=O (centres undefined),-1.21%,
O=C(O)CC1=C(Nc2ccccc2)C(=O)N(c2ccccc2)C1c1ccc(Cl)cc1 (centres undefined),0.642%,
NC(c1ccccc1)c1csc(NC(=O)Nc2cccc(C(F)(F)F)c2)n1 (centres undefined),-27%,
COc1cccc(NC(=O)C2(C)CCN2C(=O)CCC2CCCC2)c1 (centres undefined),-5.46%,
COc1cccc(CN(C)C(=O)CC[C@H]2O[C@@H](n3cnc4c(NC(=O)c5ccccc5)ncnc43)[C@H](O)[C@@H]2O)c1,13.1%,
O=C1c2ccccc2C(c2nc3ccccc3[nH]2)N1c1ccccc1 (centres undefined),6.09%,
Cc1cc(C)n2c(NCc3ccccc3)c(CC(C)C)nc2n1,5.86%,
CN(C)CCCn1c(=O)n(Cc2ccccc2)c(=O)c2c3c(sc21)CCCCC3,,25.9 µM (active)
COc1ccccc1N1CCN(C(=O)c2cc(=O)c3cc(C)cc(C)c3o2)CC1,,0.0103 µM (active)
O=C(OCc1cn([C@H]2C[C@H](c3ccccc3)N(C(=O)c3cccs3)C[C@@H]2O)nn1)c1ccccc1,1.07%,
CC(C)(C)c1ccc(C(=O)NCC(=O)OCN2C(=O)c3ccccc3C2=O)cc1,-15.8%,
CCc1nc2ccc(C(=O)N(C)Cc3ccco3)cn2c1N(C)C(=O)Cc1ccccc1,0%,
Oc1c(Br)cccc1/C=N/Nc1c(F)c(F)c(F)c(F)c1F,-0.347%,
Cc1onc(NC(=O)c2ccc([N+](=O)[O-])o2)c1Br,-35.8%,
O=C(COC(=O)/C=C/c1ccc(Cl)cc1)NC1CCS(=O)(=O)C1 (centres undefined),-4.55%,
c1ccc(Cn2nnc3c(NCC4CC4)ncnc32)cc1,1.82%,

SMILES,"activity, negative = toxicity",Potency
C=CCSC1=C(C#N)C(c2cc(Br)c(O)c(OC)c2)CC(=O)N1 (centres undefined),-15.3%,
C[C@@H]1CN([C@@H](C)CO)C(=O)CCCn2nncc2CO[C@@H]1CN(C)S(=O)(=O)c1ccc(-c2ccccc2)cc1,-1.95%,
COc1ccc2oc(=O)cc(-c3cc4ccccc4o3)c2c1,-3.77%,
COC(=O)[C@@]1(Cc2ccc(F)cc2)[C@H]2c3cc(C(=O)N4CCCC4)n(Cc4ccc(OC(F)(F)F)cc4)c3C[C@H]2CN1C(=O)c1ccccc1,,23.1 µM (active)
COc1ccc(C(C[N+](=O)[O-])n2nc(C)cc2C)cc1 (centres undefined),,14.6 µM (active)
COCC(C)NC(=O)COc1nncc2ccccc12 (centres undefined),15.1%,
C=C1C=C(C)n2ncc(C(=O)Nc3ccccc3O)c2N1,-3.89%,
O=C(Nc1cccc2ccccc12)c1[nH]c(-c2ccccc2)c2c1C(=O)N(C1CC1)C2=O,16.8%,
O=C1C(=O)N(CC2COc3ccccc3O2)c2ccccc21 (centres undefined),0.0538%,
Cc1ccc(OS(=O)Nc2cccc3nccnc23)cc1 (centres undefined),,11.2 µM (active)
Cc1cc(Br)ccc1NC(=O)CCCOc1cc(=O)n(C)c2ccccc12,-24.9%,
COc1ccc(NC(=O)C(=O)NCC(=O)Nc2cccc(C(F)(F)F)c2)cc1,3.95%,
COc1ccc(NC(=S)NCc2cccs2)c(OC)c1,6.2%,
Cc1ccc(C)c(NC(=S)NNC(=O)c2csc(C)c2)c1,10.6%,
C=CCn1c(CC(=O)Nc2cccc(OC)c2)nnc1SCC(=O)NC1CCCCC1,-3.5%,
CCOC(=O)[C@]12CCCC=C1N(CCC1=CCCCC1)C(=O)[C@H](CC(=O)NCCCOC)C2,-13.6%,
CC1=C(C(=O)N2CCOCC2)CC(CC(=O)NCc2cccs2)C(=O)N1CCCN1CCCC1=O (centres undefined),14.2%,
CN(Cc1c(F)cccc1Cl)C(=O)COC(=O)Cn1cnc2ccccc2c1=O,4.82%,
Brc1ccc(-c2noc(-c3ccccc3)n2)o1,-0.934%,
O=C(COC(=O)c1cncc(Br)c1)Nc1ccc(S(=O)(=O)N2CCOCC2)cc1,-1.98%,
